Source: PubChem BioAssay (NCATS)
Values joined by “and” are separate entries in the source; they are usually repeats but may differ in a detail not shown here. Identical values can stand only once. Inconclusive results are not listed. Active and inactive are the calls of the source. Unless noted, the call rests on the fitted dose curve; in most records, active means well fitted curve in the direction sought with a large enough effect; inconclusive means small, poorly fitted or top-dose-only effect, or another doubt; inactive means no such curve, though single readings can be large; an effect the other way counts as inactive or inconclusive.

Experiments:
[1] = target: Phospholipid hydroperoxide glutathione peroxidase GPX4 (Homo sapiens) (UniProt P36969); test: Primary qHTS Assay for Inhibitors of Recombinant Selenoprotein Glutathione Peroxidase 4 (GPX4) (AID 1845192); further: nearly all actives have a fitted effect of over 65% in size; further: potency means the concentration at half of the fitted maximal effect
Summary of the method: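 Steps: GPX4 plus compound, 30 min RT; add GR/GSH/NADPH master mix; start with cumene hydroperoxide; read 340/450 nm fluorescence at 0 and 15 min. Finals were 200 nM GPX4, 1 mM GSH, 0.5 mM CHP, 0.5 mM NADPH, 100 nM GR.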

[2] = target: Glutathione peroxidase 1 (Homo sapiens) (UniProt P07203); test: Primary qHTS Assay for Inhibitors of Recombinant Selenoprotein Glutathione Peroxidase 1 (GPX1) (AID 1845191); further: nearly all actives have a fitted effect of over 65% in size; further: potency means the concentration at half of the fitted maximal effect
Summary of the method: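 GR-coupled readout: NADPH consumption tracked by fluorescence, ex 340/em 450 nm, at t=0 and after 15 min at RT. Final mix 10 nM GPX1, 1 mM GSH, 0.5 mM CHP, 0.5 mM NADPH, 100 nM GR, 0.01% BSA, following 30 min enzyme–compound preincubation.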

[3] = Cell Viability - N2a (AID 540); conditions: N2a mouse neuroblastoma cell viability; activity change, negative = cytotoxicity: at 92.2 µM (top of the series);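 further: plate controls were DMSO alone for no effect and tamoxifen control for full effect; nearly all actives have a fitted effect of over 45% in size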
Summary of the method: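 In this qHTS cytotoxicity screen, ATP-dependent luciferase luminescence reports viable N2a cells after a 40 hr compound exposure in complete culture medium. Potencies are AC50 values from standard Hill equation fits.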

[4] = Cell Viability - SH-SY5Y (AID 544);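 further: 0% = DMSO alone and -100% = 100 µM tamoxifen; nearly all actives have a fitted effect of over 55% in size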
Summary of the method: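 Quantitative HTS in SH-SY5Y neuroblastoma cells, 40 hr treatment at 37 °C, ATP content by luciferase luminescence; AC50 from Hill fits.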

[5] = Cell Viability - Renal Proximal Tubule (AID 545); conditions: renal proximal tubule cells viability, primary cells of rat origin; at 91.7 µM (top of the series);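 further: 0% = DMSO only and -100% = 100 µM tamoxifen; nearly all actives have a fitted effect of over 40% in size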
Summary of the method: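 Rat renal proximal tubule primary cells, 1000/well, exposed to compounds for 40 hr at 37 °C in complete medium; cellular ATP read by CellTiter-Glo luminescence. AC50 from concentration-response fitted with standard Hill equation.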

[6] = Cell Viability - Mesenchymal (AID 546); conditions: mesenchymal cells viability, qHTS; activity change, negative = cytotoxicity: at 91.7 µM (top of the series);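 further: cells exposed to compound for 40 hours before reading; 0% = DMSO only and -100% = 100 µM tamoxifen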
Summary of the method: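 Human renal mesenchymal cells (glomerulus-derived), 1000 cells/well, 5 hr 37 °C pre-incubation; compound 40 hr, 37 °C; CellTiter-Glo, 20 min RT; luminescence; AC50 via Hill equation.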

[7] = Cellular Toxicity (caspase-3) HepG2 (AID 654);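 further: cells exposed to compound for 16 hours before reading; 0% = DMSO alone and 100% = caspase signal from 100 µM tamoxifen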
Summary of the method: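 Concentration-response AC50 values reflect caspase-3/7 induction in HepG2 cells after 16 hours of compound exposure, quantified by luminescence from liberated aminoluciferin and referenced to 100 uM tamoxifen as full stimulation.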

[8] = Cellular Toxicity (caspase-3) HUV-EC-C (AID 656);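 further: 0% = DMSO basal and 100% = 100 µM tamoxifen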
Summary of the method: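 HUV-EC-C cells (1000/well) in complete medium, compound-treated 16 h at 37 °C; caspase-3/7 activity read by Caspase-Glo 3/7 luminescence. Normalized to DMSO (basal) and 100 uM tamoxifen (100%); AC50 from Hill-equation concentration-response fits.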

[9] = Cellular Toxicity (caspase-3) BJ (AID 658);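 further: 0% = DMSO basal and 100% = 10 µM staurosporine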
Summary of the method: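 qHTS, BJ fibroblasts, 1000 cells/well; 5 hr preincubation, 16 hr compound, 37 °C; Caspase-Glo 3/7 reagent, 1 hr RT; luminescence. DMSO = 0%, 10 uM staurosporine = 100%. Hill-equation AC50.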

[10] = Cellular Toxicity (caspase-3) MRC-5 (AID 659);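 further: 0% = DMSO basal and 100% = 10 µM staurosporine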
Summary of the method: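 MRC-5 fibroblasts, 1500/well; 16 h cpd, 37 °C; Caspase-Glo 3/7, 1 h RT; lumi read. Norm: DMSO = 0%, 10 uM staurosporine = 100%. Hill-fit AC50 from qHTS conc-response.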

[11] = Cellular Toxicity (caspase-3) Mesangial (AID 660);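 further: cells exposed to compound for 16 h before the caspase read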
Summary of the method: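 AC50 values come from Hill-equation fits of caspase 3/7 activation, measured as Caspase-Glo luminescence in human glomerular mesangial cells exposed to compound for 16 h at 37 °C; 100% set by 100 uM tamoxifen.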

[12] = Cellular Toxicity (caspase-3) Hek293 (AID 664);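 further: cells exposed to compound for 16 h at 37 °C before readout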
Summary of the method: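 Apoptosis readout: Caspase-Glo 3/7 signal in human HEK293 cells following 16-hour compound incubation. Responses scaled between DMSO baseline and 100 uM tamoxifen.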

[13] = Cellular Toxicity (caspase-3) N2a (AID 665);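 further: compound exposure lasted 16 h at 37 °C before readout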
Summary of the method: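 Concentration-response qHTS: compound-induced caspase-3/7 luminescence in N2a cells (16 h, 37 °C), relative to DMSO and 10 uM staurosporine controls; AC50 obtained using the standard Hill equation.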

[14] = qHTS Assay for Identification of Small Molecule Inducers of Hypoxia Response (AID 2120; active means well fitted curve in the direction sought with a large enough effect in the signal ratio, with a control signal flat, not every such curve was filed as active; the % refers to the signal ratio; further: 0% is about no effect)
Summary of the method: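 HRE-bla ME-180, 2500 cells/well, 0.5% dialyzed FBS medium; cpd titration, 17 h 37 degrees C; CCF4 2.5 h RT; Ex 405, Em 460/530 ratio -> %Activity, AC50.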

[15] = qHTS assay for small molecule antagonists of retinoid X receptor alpha signaling (AID 588546; active means well fitted inhibition curve with a large enough effect in the signal ratio, with a control signal flat, not every such curve was filed as active; the % refers to the signal ratio;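 further: cells stimulated with 9-cis-retinoic acid as agonist; on the % scale 0 is the no-effect control and ±100 the full control effect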); conditions: HEK293T RXRa-UAS-bla, beta-lactamase ratio, antagonist mode; measured here: W530 green channel, cytotoxicity proxy
Summary of the method: (§1)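 Beta-lactamase reporter inhibition, read as CCF4 fluorescence ratio (ex 405, em 460/530 nm) after 2 h at RT. HEK293T UAS-bla cells, 2500/well, were stimulated with 9-cis-RA at 500 or 100 nM final alongside test compound for 18 h at 37 C.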

[16] = target: Retinoic acid receptor RXR-alpha (Homo sapiens) (UniProt P19793); test: as above; conditions: HEK293T RXRa-UAS-bla, beta-lactamase ratio, antagonist mode
Summary of the method: as §1

[17] = target: Peroxisome proliferator-activated receptor alpha (Homo sapiens) (UniProt Q07869); test: qHTS assay for small molecule agonists of the peroxisome proliferator-activated receptor alpha (PPARalpha) signaling pathway (AID 651778); conditions: PathHunter PPARalpha complementation, chemiluminescence, 6 h; max response: stronger effect = higher value; further: % of control where 0% means no effect
Summary of the method: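 Enzyme-fragment complementation assay in which ligand-bound PPARalpha translocates and forms an active enzyme that generates chemiluminescence. Cells were plated overnight, exposed to compound for 6 hr at 37 C, and then given detection reagent for 60 min at room temperature.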

[18] = qHTS assay for cell viability of HEK293 cells (AID 743288); conditions: ATP luminescence (CellTiter-Glo), 18 h; max response: stronger effect = lower value; further: on the % scale 0 is the no-effect control and ±100 the full control effect; nearly all actives have a fitted effect of over 50% in size
Summary of the method: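 Steps: plate 2,000 parental HEK293 cells per well; incubate ≥5 h, 37 C; add compounds in DMSO; incubate 18 h, 37 C; add CellTiter-Glo; wait 30 min at room temperature; read luminescence.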

[19] = qHTS assay for cell viability of the p53RE-bla HCT-116 cell line (AID 743292); further: on the % scale 0 is the no-effect control and ±100 the full control effect; nearly all actives have a fitted effect of over 55% in size
Summary of the method: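 HCT-116 p53RE-bla cells seeded 4,000/well; 5 h at 37 C; compound (DMSO) added; 16 h at 37 C; CellTiter-Glo added, 30 min RT; luminescence read.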

[20] = qHTS assay for environmental chemicals that activate the Aryl hydrocarbon Receptor (AhR) signaling pathway (AID 651777); conditions: 1A2-DRE human hepatoma cells, luciferase, 24 h; activation: stronger effect = higher value; further: % of control where 0% means no effect; nearly all actives have a fitted effect of over 15% in size
Summary of the method: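 1A2-DRE human hepatoma reporter line; 1,200 cells/well; cmpd or DMSO 24 h, 37 C/5% CO2; One-Glo 30 min RT; luciferase lum.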

Sequence of Retinoic acid receptor RXR-alpha (Homo sapiens) (P19793 whole entry, looked up): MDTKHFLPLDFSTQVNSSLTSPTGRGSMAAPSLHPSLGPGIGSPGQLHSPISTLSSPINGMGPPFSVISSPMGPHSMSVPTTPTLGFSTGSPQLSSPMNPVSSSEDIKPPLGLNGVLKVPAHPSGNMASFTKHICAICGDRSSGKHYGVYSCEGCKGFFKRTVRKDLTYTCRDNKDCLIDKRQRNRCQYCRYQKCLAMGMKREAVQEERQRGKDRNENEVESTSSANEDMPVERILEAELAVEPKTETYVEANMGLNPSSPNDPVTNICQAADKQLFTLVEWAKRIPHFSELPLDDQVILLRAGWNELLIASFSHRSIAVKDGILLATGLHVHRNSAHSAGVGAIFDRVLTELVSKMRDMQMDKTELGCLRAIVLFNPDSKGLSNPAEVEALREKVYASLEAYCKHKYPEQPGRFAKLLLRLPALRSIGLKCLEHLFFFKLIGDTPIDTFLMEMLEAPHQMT
Sequence of Glutathione peroxidase 1 (Homo sapiens) (P07203 whole entry, looked up): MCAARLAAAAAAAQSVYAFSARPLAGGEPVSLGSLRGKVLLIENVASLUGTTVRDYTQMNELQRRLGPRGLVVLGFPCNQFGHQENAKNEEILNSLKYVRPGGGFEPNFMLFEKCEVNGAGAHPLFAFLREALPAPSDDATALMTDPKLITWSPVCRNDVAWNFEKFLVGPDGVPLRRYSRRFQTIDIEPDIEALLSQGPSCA
Sequence of Peroxisome proliferator-activated receptor alpha (Homo sapiens) (Q07869 whole entry, looked up, the tested form may be a part): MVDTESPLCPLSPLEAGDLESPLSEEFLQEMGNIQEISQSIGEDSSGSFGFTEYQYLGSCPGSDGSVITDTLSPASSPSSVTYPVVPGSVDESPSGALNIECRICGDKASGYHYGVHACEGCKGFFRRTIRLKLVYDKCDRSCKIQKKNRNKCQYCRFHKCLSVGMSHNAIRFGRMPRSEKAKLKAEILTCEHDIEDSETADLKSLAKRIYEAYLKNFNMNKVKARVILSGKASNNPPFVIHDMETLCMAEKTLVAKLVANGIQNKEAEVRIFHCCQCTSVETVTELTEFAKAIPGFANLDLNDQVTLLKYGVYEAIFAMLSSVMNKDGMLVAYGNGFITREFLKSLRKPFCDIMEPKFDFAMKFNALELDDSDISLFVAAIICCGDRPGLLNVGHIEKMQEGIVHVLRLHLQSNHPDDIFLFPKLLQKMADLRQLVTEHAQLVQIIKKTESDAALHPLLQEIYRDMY
Sequence of Phospholipid hydroperoxide glutathione peroxidase GPX4 (Homo sapiens) (P36969 whole entry, looked up): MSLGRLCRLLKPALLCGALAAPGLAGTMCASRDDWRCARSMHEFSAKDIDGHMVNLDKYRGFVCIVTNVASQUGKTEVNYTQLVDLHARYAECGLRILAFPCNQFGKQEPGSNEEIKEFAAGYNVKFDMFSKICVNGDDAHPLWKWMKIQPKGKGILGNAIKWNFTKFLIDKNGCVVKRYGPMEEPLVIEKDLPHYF

[2H]N[C@@H](Cc1ccccc1)C(=O)N1CCC[C@H]1C(=O)N[C@@H](CCCNC(=N)N)C(=O)N1CCC[C@H]1C(=O)NCC(=O)NCC(=O)NCC(=O)NCC(=O)N[C@@H](CC(N)=O)C(=O)NCC(=O)N[C@@H](CC(=O)O)C(=O)N[C@@H](Cc1ccccc1)C(=O)N[C@@H](CCC(=O)O)C(=O)N[C@@H](CCC(=O)O)C(=O)N[C@H](C(=O)N1CCC[C@H]1C(=O)N[C@@H](CCC(=O)O)C(=O)N[C@@H](CCC(=O)O)C(=O)N[C@@H](Cc1ccc(O)cc1)C(=O)N[C@@H](CC(C)C)C(=O)O)[C@@H](C)CC
inactive: outcome [1] inactive [at 9.73 µM]

N=C(N)c1ccc(OCCCOc2ccc(C(=N)N)cc2Br)c(Br)c1
inactive: Potency [2] | Potency [1]

CC/C=C(\C(=O)N[C@H]1C(=O)N2C(C(=O)OCOC(=O)C(C)(C)C)=C(COC(N)=O)CS[C@H]12)c1csc(N)n1
active: Potency [2] 6.26 µM

O=NCc1ccc([N+](=O)[O-])o1
inactive: Potency [2]

CONC(=O)c1ccccc1Nc1cc(Nc2cc(C)nn2C(C)C)ncc1Cl
inactive: Potency [2]

CSCCNc1nc(SCCC(F)(F)F)nc2c1ncn2[C@@H]1O[C@H](COP(=O)(O)OP(=O)(O)C(Cl)(Cl)P(=O)(O)O)[C@@H](O)[C@H]1O
inactive: Potency [1]

CCO[Si](CCCN)(OCC)OCC
-0.81% and -5.53%: max response [15]
inactive: activity change, negative = cytotoxicity [3] -19% | Potency [4] | activity change, negative = cytotoxicity [5] -12% | activity change, negative = cytotoxicity [6] -8.88% | outcome [7] | outcome [8] | outcome [9] | outcome [10] | outcome [11] | outcome [12] | outcome [13] | outcome [14] | max response [16] 16.1% and 0.599% | max response [17] -1.45% and -1.48% | max response [18] -4.38% and -9.06% | Potency [19]

NCCC[C@H](NC(=O)[C@@H]1CCCN1C(=O)[C@@H]1CSSC[C@H](N)C(=O)N[C@@H](Cc2ccc(O)cc2)C(=O)N[C@@H](Cc2ccccc2)C(=O)N[C@@H](CCC(N)=O)C(=O)N[C@@H](CC(N)=O)C(=O)N1)C(=O)NCC(N)=O
active: Potency [1] 25.1 µM

OC[C@H]1O[C@H](O)[C@H](O)[C@@H](O)[C@@H]1O
inactive: Potency [1]

COC(=O)c1ccc(C)cc1
inactive: activity change, negative = cytotoxicity [3] -14.4% | Potency [4] | activity change, negative = cytotoxicity [5] -5.83% | activity change, negative = cytotoxicity [6] -2.78% | outcome [7] | outcome [8] | outcome [9] | outcome [10] | outcome [11] | outcome [12] | outcome [13] | outcome [14] | max response [16] 25.4% and -1.75% | activation [20] -1.02% and 0.0239% | max response [17] 0.456% and 0.65% | max response [18] 4.41% and -4.05% | Potency [19]
-12.4% and -3.35%: max response [15]

CC1=CC(C)(C)Nc2ccccc21
inactive: activity change, negative = cytotoxicity [3] -24% and 1.94% | Potency [4] | activity change, negative = cytotoxicity [5] -6.6% and -0.974% | activity change, negative = cytotoxicity [6] 16.2% and 9.84% | outcome [7] | outcome [8] | outcome [9] | outcome [10] | outcome [11] | outcome [12] | outcome [13] | outcome [14] | max response [16] 7.64% and -0.906% | activation [20] 1.47% and 1.06% | max response [17] 2.08% and -3.28% | max response [18] -4.28% and -1.89% | Potency [19]
-11.3% and -9.31%: max response [15]

CCc1cc2c(cc1CC)CC(NC[C@H](O)c1ccc(O)c3[nH]c(=O)ccc13)C2
active: Potency [1] 10 µM

CCCCOCCO
-0.95% and -3.08% and -12.9%: max response [15]
inactive: activity change, negative = cytotoxicity [3] 6.13% and -1.59% | Potency [4] | activity change, negative = cytotoxicity [5] 5.22% and -6.35% | activity change, negative = cytotoxicity [6] 1.27% and 8.74% | outcome [7] | outcome [8] | outcome [9] | outcome [10] | outcome [11] | outcome [12] | outcome [13] | outcome [14] | max response [16] 8.5% and -5.75% and -0.568% | activation [20] -1.94% and 0.578% and 2.45% | max response [17] -6.41% and -1.42% and -1.76% | max response [18] 4.48% and -11.2% and -7.95% | Potency [19]

COC(=O)c1ccc(C=O)cc1
-1.3% and -26.3%: max response [15]
inactive: activity change, negative = cytotoxicity [3] -4.37% | Potency [4] | activity change, negative = cytotoxicity [5] -14.2% | activity change, negative = cytotoxicity [6] -7.99% | outcome [7] | outcome [8] | outcome [9] | outcome [10] | outcome [11] | outcome [12] | outcome [13] | outcome [14] | max response [16] 21.2% and -1.21% | activation [20] 1.65% and -0.822% | max response [17] -7.41% and -4.28% | max response [18] -15.6% and -6.77% | Potency [19]

O=C(Nc1ccc(-c2ccnc(Nc3ccc(N4CCOCC4)cc3)n2)cc1)[C@@H]1CCCN1
inactive: Potency [1]

OC(c1ccccc1)(c1ccccc1)C12CC[N+](CCOCc3ccccc3)(CC1)CC2
inactive: Potency [1]

Clc1cc(Cl)c(Cl)c(Cl)c1Cl
inactive: activity change, negative = cytotoxicity [3] -10.3% | Potency [4] | activity change, negative = cytotoxicity [5] -5.98% | activity change, negative = cytotoxicity [6] -0.0158% | outcome [7] | outcome [8] | outcome [9] | outcome [10] | outcome [11] | outcome [12] | outcome [13] | outcome [14] | max response [16] -0.48% and -22.2% | activation [20] 0.277% and 2.12% | max response [17] -5.3% and -0.232% | max response [18] -16.4% and -15.3% | Potency [19]
-5.69% and -1.37%: max response [15]

Cn1nnnc1SCC1=C(C(=O)O)N2C(=O)[C@H](NC(=O)C(O)c3ccccc3)C2SC1 (stereo not given in full)
active: Potency [1] 8.91 µM
